FMDV antiviral = High Throughput Screening for Foot and Mouth Disease Virus Antivirals. hit rate 1.2% among 410,000. Potency, µM (series often up to 57.9 µM), for the others: at the highest dose activity change, negative = inhibition, most hits filed as inhibitors. FMDV antiviral cell-based qHTS; calls by dose curve; tested in HEK293T cells; note: read-out not given here; potency is the fitted concentration of half-maximal effect; nearly all actives have a fitted effect of over 45% in size
Marburg entry inh = qHTS for inhibitors of binding or entry into cells for Marburg Virus. Marburg virus pseudotyped entry inhibition, cell reporter. Potency, µM (top dose mostly 37.8 µM), for the others: top-dose activity change, negative = inhibition, hits mostly inhibitors. hit rate 1.8% among 300,000. AID 540276, 2011; calls by dose curve; tested in HEK293 cells; note: potency is the fitted concentration of half-maximal effect
Lassa entry inh = qHTS for Inhibitors of binding or entry into cells for Lassa Virus; Lassa virus pseudotype entry inhibition, cell reporter; Potency, µM (highest dose often 37.9 µM), without a hit: top-dose activity change, negative = inhibition, usual class: inhibitors; hit rate 1.2% among 300,000; calls by dose curve; tested in HEK293 cells; note: potency is the fitted concentration of half-maximal effect; nearly all actives have a fitted effect of over 50% in size
HCMV inh = qHTS Assay for inhibitors of the human cytomegalovirus (HCMV). HFF cells, HCMV-luciferase reporter, 72 h; stronger effect = lower value. activity change, negative = inhibition, % at 57.5 µM. hit rate 4.5% among 410,000. AID 1259415, 2018; in the data active = activity change below about -60%; inconclusive = no clear call, values can overlap the other calls; inactive = above about -39%
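Two compound doses tested in HFFs infected with HCMV-luciferase, MOI 1 PFU/cell, 72 h at 37C. Lysate luminescence read with OneGlo; data normalized against buffer-only and 10uM Salinomycin inhibitor controls.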
* marks the source's active call; other numbers are inactive results; [ ] = another dose, or the depositor's remark. Most compounds without a hit are left out; they make up all but 6.2% or so of the library. % is set by controls: 0 for no effect and ±100 for the full control effect.

For CCOCCCn1c(SCC(=O)NC(C)C)nc2ccccc2c1=O the results were FMDV antiviral 23.9%, Marburg entry inh -0.3%, Lassa entry inh 11.8% and HCMV inh -106.8*.
Cc1cc(OCC(=O)NNC(=O)c2cccs2)ccc1Br was read as FMDV antiviral 0.0%, Marburg entry inh 6.1%[46.1 µM], Lassa entry inh 14.4%[46.1 µM] and HCMV inh -73.4*.
CC(Sc1nnc(-c2ccccc2)c(-c2ccccc2)n1)C(=O)N1CCc2ccccc21 (configuration not stated) was read as FMDV antiviral inconclusive, Marburg entry inh 11.2µM*, Lassa entry inh inconclusive and HCMV inh -31.0.
O=C(C1CCN(c2nnc(N3CCCC3=O)s2)CC1)N1CCN(c2cccc(C(F)(F)F)c2)CC1 was read as FMDV antiviral -15.9% and HCMV inh -79.1*.
Cc1cc(C)c(N=C2C(=O)Nc3ccccc32)c(C)c1 was read as FMDV antiviral -23.7%, Marburg entry inh 27.0%[46.1 µM], Lassa entry inh -14.2%[46.1 µM] and HCMV inh 34.5.
For CCOC(=O)c1ccc(N2C(=O)c3n[nH]c(C)c3C2c2cccnc2)cc1 (configuration not stated) the results were FMDV antiviral -7.7%, Marburg entry inh -8.3%, Lassa entry inh -16.3% and HCMV inh 4.7.
For O=C(Nc1nc2ccccc2n1Cc1ccccc1)c1ccc(COc2ccccc2[N+](=O)[O-])o1 the results were FMDV antiviral 21.7%, Marburg entry inh inconclusive, Lassa entry inh -11.8% and HCMV inh -35.9.
Screening Cn1cc(-c2cccc3nncn23)cn1 returned FMDV antiviral 0.0% and HCMV inh -11.1.
CCOc1ccc(S(=O)(=O)N2CCCCC2)cc1NC(=O)Cc1cc(OC)c(OC)c(OC)c1 was read as FMDV antiviral -24.1% and HCMV inh -88.1*.
`Cc1ccc(S(=O)c2ccc([N+](=O)[O-])c3nonc23)cc1` (configuration not stated) gave FMDV antiviral inconclusive and HCMV inh -95.0*.
`CC1/C(=N/O)C(CN(C)C)C2CC1C2(C)C` (configuration not stated) gave FMDV antiviral -6.7%, Marburg entry inh 2.5%, Lassa entry inh 0.6% and HCMV inh 40.8.
Screening CCc1ccccc1OCC(=O)Nc1nc(-c2cccnc2)cs1 returned FMDV antiviral inconclusive, Marburg entry inh inconclusive, Lassa entry inh -23.7% and HCMV inh -65.2*.
For CCn1c2c(c(=O)n3ncc(C(=O)Nc4cc(Cl)ccc4OC)c13)CN(Cc1ccc(OC)cc1)CC2 the results were FMDV antiviral 1.7%, Lassa entry inh -8.8%[46.1 µM] and HCMV inh -11.0.
CCOCCn1c(SCc2ccc(F)cc2)nc2c1c(=O)[nH]c(=O)n2C was read as FMDV antiviral -6.8% and HCMV inh 2.5.
Screening Cc1cc(C)c[n+](CC(=O)c2cc3ccccc3oc2=O)c1 returned FMDV antiviral 0.3%, Marburg entry inh 3.6%, Lassa entry inh 18.0% and HCMV inh -98.4*.
`N#CC1=C(N)NC(SCC(=O)O)=C(C#N)C12CCCC2` gave FMDV antiviral -17.8%, Marburg entry inh -21.5%[46.1 µM], Lassa entry inh -1.5% and HCMV inh 7.6.
`COc1cc(N(C)C)ccc1C=c1c2ccccc2n2c1cc(-c1ccccc1)[n+]2C` gave FMDV antiviral inconclusive, Marburg entry inh inconclusive, Lassa entry inh inconclusive and HCMV inh -99.0*.
`Cc1cc(-c2ccc(N3CCOCC3)cc2)nc2ccccc12` gave FMDV antiviral 15.2%, Marburg entry inh inconclusive, Lassa entry inh -23.7% and HCMV inh 64.4.
Screening Cc1c(C(=O)Nc2ccc(F)c(Cl)c2)oc2ccc(S(=O)(=O)N(C)C3CCCCC3)cc12 returned FMDV antiviral -14.7%, Lassa entry inh 12.1%[46.1 µM] and HCMV inh 12.2.
Cc1nccc(-c2ccc(-n3cnc4ccccc43)cc2)n1 was read as FMDV antiviral 20.2%, Marburg entry inh 16.5%, Lassa entry inh 2.9% and HCMV inh inconclusive.
For O=C(CC(c1ccccc1)c1ccccc1)NCC1CCCO1 (configuration not stated) the results were FMDV antiviral -4.8%, Marburg entry inh 17.6%, Lassa entry inh -0.7% and HCMV inh -99.7*.
O=C(N1CCN(S(=O)(=O)c2ccc(Cl)cc2)CC1)n1ccnc1 was read as FMDV antiviral -15.3% and HCMV inh -11.3.
Screening CCc1cccc(NC(=O)c2ccc3c(=O)n4nc(Nc5ccccc5OC)sc4nc3c2)c1 returned FMDV antiviral 0.0%, Lassa entry inh inconclusive and HCMV inh -88.0*.
`CCOC(=O)C1=CCN(S(=O)(=O)c2ccc(Cl)cc2)C1c1cccc(C)c1` (configuration not stated) gave FMDV antiviral -26.6% and HCMV inh -86.7*.
For O=C(c1cccs1)N1CCCC(c2nc3c(nnn3Cc3c(Cl)cccc3Cl)c(=O)[nH]2)C1 (configuration not stated) the results were FMDV antiviral -17.9%, Marburg entry inh inconclusive, Lassa entry inh 7.6%[46.1 µM] and HCMV inh -30.2.
For CN(c1ccc(OCC(=O)N2CCN(c3ccc(F)cc3)CC2)cc1)S(=O)(=O)c1cccs1 the results were FMDV antiviral -23.5%, Marburg entry inh 8.91µM*, Lassa entry inh inconclusive and HCMV inh -38.0.
CCOC(=O)CNC(=S)SC was read as FMDV antiviral -10.0%, Marburg entry inh 7.2%[46.1 µM], Lassa entry inh 5.4% and HCMV inh inconclusive.
O=C(NCCc1ccc(Cl)cc1)c1ccc(=O)[nH]c1 was read as FMDV antiviral -1.0%, Marburg entry inh -0.8%[46.1 µM], Lassa entry inh 3.6% and HCMV inh inconclusive.
CCN(c1cc(C)cc(C)c1)S(=O)(=O)c1nnc(NC(=O)C(C)C)s1 was read as FMDV antiviral 12.6%, Marburg entry inh inconclusive, Lassa entry inh -19.7% and HCMV inh -77.3*.
COc1ccc(CNC(=O)c2cccc3c(-c4cccnc4)coc23)cc1OC was read as FMDV antiviral inconclusive and HCMV inh -86.0*.
For COc1ccc(NS(=O)(=O)c2ccc3oc(SCc4ccc(F)cc4)nc3c2)cc1 the results were FMDV antiviral inconclusive, Marburg entry inh inconclusive, Lassa entry inh inconclusive and HCMV inh -61.0*.
For CCOC(CCn1c(SCc2cccc([N+](=O)[O-])c2)nc2ccccc2c1=O)OCC the results were FMDV antiviral inconclusive, Marburg entry inh inconclusive, Lassa entry inh 3.9% and HCMV inh 16.3.
`O=C(NCCCN1CCCC1)c1ccc2c(Cl)c3c(nc2c1)CCCC3` gave FMDV antiviral inconclusive, Marburg entry inh 5.62µM*, Lassa entry inh inconclusive and HCMV inh -73.3*.
For CCOC(=O)N1CCC(N2Cc3cccc(C(=O)N4CCN(c5cccc(C)c5C)CC4)c3C2=O)CC1 the results were FMDV antiviral -11.4%, Marburg entry inh inconclusive, Lassa entry inh -47.1%[46.1 µM] and HCMV inh 1.2.
`COc1ccccc1N1CCN(c2ccc3ccccc3n2)CC1` gave FMDV antiviral 14.2%, Marburg entry inh inconclusive, Lassa entry inh inconclusive and HCMV inh 77.3.
COc1ccc(CCC(=O)N2CCN(c3ccc([N+](=O)[O-])cc3)CC2)cc1OC was read as FMDV antiviral inconclusive, Marburg entry inh inconclusive, Lassa entry inh 1.6%[46.1 µM] and HCMV inh -67.7*.

Screens deposited in PubChem BioAssay by National Center for Advancing Translational Sciences (NCATS).
